Bioassay records (PubChem BioAssay)
This excerpt belongs to a sample that is enriched for hits.
nsP2pro primary: CHIKV nsP2 protease inhibition, primary qHTS; Q8JUX6; FRET peptide cleavage, nsP2pro, fluorescence 1 h; Potency, µM (series often up to 24.9 µM), usual class: inhibitors; hit rate 1.1% among 31,000; further: nearly all actives have a fitted effect of over 60% in size
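Purified recombinant nsP2pro (150 nM final) in 10 mM Tris-HCl pH 8.0 with 0.01% Tween 20 was preincubated 15 min at room temperature with compound (7 concentrations, up to 25 uM). FRET peptide 2 substrate (2.5 uM final) was then added; fluorescence was read after 1 h.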
nsP2 cell sec: cell-based CHIKV nsP2 protease inhibition, secondary | shares compounds with nsP2pro primary | cell-based CHIKV nsP2 protease reporter assay | Potency, µM (top dose mostly 51.1 µM), usual class: inhibitors | hit rate 10% among 450 | AID 1964100; further: nearly all actives have a fitted effect of over 70% in size
Target sequence (Q8JUX6 220-798 limits assumed): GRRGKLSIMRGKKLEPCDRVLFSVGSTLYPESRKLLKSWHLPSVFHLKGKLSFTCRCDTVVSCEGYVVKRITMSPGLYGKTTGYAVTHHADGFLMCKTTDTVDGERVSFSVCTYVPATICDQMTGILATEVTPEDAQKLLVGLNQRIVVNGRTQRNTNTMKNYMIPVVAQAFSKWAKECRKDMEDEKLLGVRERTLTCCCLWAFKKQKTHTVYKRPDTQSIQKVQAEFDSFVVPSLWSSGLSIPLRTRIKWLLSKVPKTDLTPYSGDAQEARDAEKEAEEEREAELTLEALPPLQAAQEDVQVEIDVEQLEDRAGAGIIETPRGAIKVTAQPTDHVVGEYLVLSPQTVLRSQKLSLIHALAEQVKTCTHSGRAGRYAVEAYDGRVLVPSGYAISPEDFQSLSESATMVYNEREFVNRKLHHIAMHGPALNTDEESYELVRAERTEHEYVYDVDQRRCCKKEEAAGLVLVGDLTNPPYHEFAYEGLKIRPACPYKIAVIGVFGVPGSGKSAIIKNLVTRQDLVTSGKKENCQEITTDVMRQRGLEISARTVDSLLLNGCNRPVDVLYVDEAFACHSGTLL
NSP2 full ctr: selectivity test for CHIKV nsP2 protease inhibitors: full-length NSP2. shares compounds with nsP2pro primary. Full-length CHIKV NSP2 protease enzymatic counterscreen. Potency, µM (highest dose often 50.7 µM), actives largely listed as inhibitors. hit rate 39% among 410. AID 1964101; further: nearly all actives have a fitted effect of over 65% in size
Furin counterscr: human furin inhibition, counterscreen for nsP2pro inhibitors | Recombinant human furin enzymatic counterscreen, fluorogenic substrate | shares compounds with nsP2pro primary | AID 1964102 | hit rate 6% among 410 | Potency, µM (series often up to 50.6 µM), most hits filed as inhibitors
NS23 peptide cs: nsP2pro inhibition on native NS2/3 peptide substrate. shares compounds with nsP2pro primary. Purified CHIKV nsP2 protease, endogenous NS2/3 peptide cleavage. Potency, µM (doses to about 51 µM), most hits filed as inhibitors. hit rate 34% among 410; further: nearly all actives have a fitted effect of over 55% in size
Papain cs: papain protease inhibition, counterscreen for nsP2pro inhibitors | shares compounds with nsP2pro primary | purified papain protease activity, enzymatic inhibition | Potency, µM (titrated, usually from 51 µM), usual class: inhibitors | hit rate 5% among 410
nsP2pro conf qHTS: CHIKV nsP2 protease inhibition, confirmatory qHTS; CHIKV nsP2 protease enzymatic activity, qHTS; AID 1964105; Potency, µM (highest dose often 25.5 µM), actives largely listed as inhibitors; shares compounds with nsP2pro primary; hit rate 43% among 410; further: nearly all actives have a fitted effect of over 75% in size
HCV NS3 counter: HCV NS3/4A protease inhibition, counterscreen; shares compounds with nsP2pro primary; HCV NS3/4A protease biochemical counterscreen; Potency, µM (top dose mostly 50.9 µM), most hits filed as inhibitors; hit rate 20% among 410; further: nearly all actives have a fitted effect of over 55% in size
Large screens that a line does not name were inactive (follow-up assays come after a bar, where shown). The call rests on the fitted dose curve.

Cc1ncc(CO)c(C=O)c1O	none
CCCSS/C(CCO)=C(\C)N(C=O)Cc1cnc(C)nc1N	nsP2pro primary 8.81µM | nsP2 cell sec inactive | NSP2 full ctr 16.3µM | Furin counterscr inactive | NS23 peptide cs inconclusive | Papain cs inactive | nsP2pro conf qHTS 7.98µM | HCV NS3 counter inactive
O=C(/C=C/c1ccc(O)cc1)OC[C@@]1(O)C=C[C@@H]2C(C(=O)O)=CO[C@@H](O[C@@H]3O[C@H](CO)[C@@H](O)[C@H](O)[C@H]3O)[C@@H]21	none
CC(=O)N1CCN(c2ccc(C(=O)N3CCN(Cc4ccccc4)CC3)nn2)C(=O)C1	nsP2pro primary 3.5µM | nsP2 cell sec inactive | NSP2 full ctr 7.3µM | Furin counterscr inactive | NS23 peptide cs 15µM | Papain cs inactive | nsP2pro conf qHTS 8µM | HCV NS3 counter 5.2µM
CC(=O)N1CCN(Cc2ccccc2-c2cccnc2)CC1	none
CCc1nc(-c2c3n(c(=O)n(CC(=O)OC)c2=O)CCCC3)no1	none
COCCN1C(=O)[C@H]2CN(Cc3ccc(C)s3)C[C@H]2C1=O	none
Cc1ccc(NCCN(C)CCNc2ccnc3cc(Cl)ccc23)c2c(=O)c3ccccc3sc12	none
CC(C(N)=O)N1CCn2nc(CCC(=O)N3CCOCC3)cc2C1 (stereo not drawn)	none
C[C@H]1O[C@@H](Oc2c(-c3ccc(O)c(O)c3)oc3cc(O)cc(O)c3c2=O)[C@H](O)[C@H](O)[C@H]1O	none
CCc1noc(CN(C(=O)c2oc3ccc(C)cc3c2C)C(C)C)n1	none
CC(C)Cc1ccc(-c2ccc(=O)n(CC(=O)NCCc3ccccc3)n2)cc1	none
Cc1ccc(OCCC2CCN(C(=O)c3cc(CN4CCOCC4)on3)C2)cc1 (stereo not drawn)	none
C=C1[C@@H]2CC[C@@]3(C)[C@H](c4ccoc4)OC(=O)C[C@]13O[C@H]1CC(=O)C(C)(C)[C@H](C(OC(C)=O)C(=O)OC)[C@]12C (stereo partly drawn)	none
Cc1cccc(N(C)C(=O)CN(C)S(=O)(=O)c2ccc3[nH]c4c(c3c2)CCCC4)c1	nsP2pro primary inconclusive | nsP2 cell sec inactive
O=C(C1CC1)N1CCC(C(=O)N2CC(Oc3ccc4c(c3)OCO4)C2)CC1	nsP2pro primary 7.94µM | nsP2 cell sec inactive | NSP2 full ctr 13µM | Furin counterscr inactive | NS23 peptide cs inconclusive | Papain cs inactive | nsP2pro conf qHTS 7.98µM | HCV NS3 counter 7.3µM
COc1ccc(Nc2nc(C#N)nc(NC3CCCC3)n2)cc1	none
Cc1ccc(CN2CCC3(CC2)CN(c2ncccn2)CC3CO)cc1C (stereo not drawn)	none
COC[C@H]1NC(=O)CC[C@H]1C(=O)NCCC1=CCCCC1	none
S=C(SSC(=S)N1CCCCC1)N1CCCCC1	nsP2pro primary 2.5µM | nsP2 cell sec 13µM | NSP2 full ctr 15µM | Furin counterscr inactive | NS23 peptide cs 16µM | Papain cs inactive | nsP2pro conf qHTS 3.6µM | HCV NS3 counter inactive
Cc1ccc(-c2nc3ccccn3c2Nc2ccc3c(c2)OCO3)o1	none
O=C1Nc2ccccc2/C1=C\c1cc(Br)c(O)c(Br)c1	none
Cc1cccc(N2CCN(S(=O)(=O)c3cc(C(=O)Nc4ccc(Oc5ccccc5)cc4)ccc3F)CC2C)c1 (stereo not drawn)	none
CCOC(=O)c1ccoc1-c1ccc2ncnc(NCCc3cnc[nH]3)c2c1	none
C[C@]12C[C@@H](O)[C@@H]3C[C@@]1(O[C@@H]1O[C@H](CO)[C@@H](O)[C@H](O)[C@H]1O)[C@]3(COC(=O)c1ccccc1)C(=O)O2	none
C=CCSc1nnc(-c2cccc3ccccc23)o1	none
Oc1c(Br)cc(Br)cc1CNC1CCC(O)CC1 (stereo not drawn)	nsP2pro primary 8.81µM | nsP2 cell sec inactive | NSP2 full ctr inactive | Furin counterscr inactive | NS23 peptide cs inactive | Papain cs inactive | nsP2pro conf qHTS inactive | HCV NS3 counter inactive
CN1CCCCCC(O)c2cc(C(=O)N3CCN(c4ccc(F)cc4)CC3)ccc21 (stereo not drawn)	none
Cc1ccc(OCCn2c(CCNC(=O)c3ccc(Br)cc3)nc3ccccc32)cc1	none
Cc1ccc(C)c(N2CCN(C(c3ccc(F)cc3)c3nnc(-c4ccccc4)o3)CC2)c1 (stereo not drawn)	nsP2pro primary inconclusive | nsP2 cell sec inactive | NSP2 full ctr 21µM | Furin counterscr inactive | NS23 peptide cs inconclusive | Papain cs inactive | nsP2pro conf qHTS inconclusive | HCV NS3 counter 12µM
CC1(C)N=C(Nc2nc3ccccc3o2)NC2=C1C(=O)CCC2	none
O=S(=O)(c1ccc2c(c1)OCCO2)N1CCN(S(=O)(=O)c2cccc3cccnc23)CC1	none
COCCNC(=O)[C@@H]1C[C@H](Oc2ccccc2)CN1C(=O)c1cnccn1	none
CCOc1ccc(CCNC(=O)c2cc3ncccc3n2Cc2cccc(C)c2)cc1OCC	none
CC(C)c1ccc(C(O)Cn2ccn3nc(-c4ccc(F)cc4)cc3c2=O)cc1 (stereo not drawn)	none
C=C1C(O)CCC2(C)CC3(OC)OC(=O)C(C)=C3CC12 (stereo not drawn)	none
C/C=C(\C)C(=O)O[C@@H]1CC2[C@@H](CC=C3C[C@@H](O[C@H]4C[C@H](OC)[C@H](O[C@H]5C[C@H](OC)[C@H](O[C@@H]6O[C@H](C)[C@@H](O[C@H]7C[C@H](OC)[C@H](O[C@@H]8O[C@H](CO)[C@@H](O)[C@H](O)[C@H]8O)[C@@H](C)O7)[C@H](OC)[C@H]6O)[C@@H](C)O5)[C@@H](C)O4)CC[C@@]32C)[C@@]2(O)CC[C@H](C(C)=O)[C@@]12C (stereo partly drawn)	none
C/C=C/C=C/C=C/C(=O)OC1C=C2C(O)OC(=O)[C@]2(O)[C@@]2(C)CCCC(C)(C)[C@H]12 (stereo partly drawn)	none
CCC(CC)C(=O)N1CC[C@@H]2COCCN(Cc3cccnc3)[C@@H]2C1	none
